High-throughput results from PubChem.
BRCA1 expr up = increases BRCA1 expression. MCF7-BRCA1-FFLuc reporter, luminescence, 48 h; response scale: scaled: vehicle 0%, 10 µM genistein 100%. 380,000 compounds, 1.1% hits. Potency, µM (doses to about 46.1 µM), for the others: top-dose activation, hits mostly activators. AID 624202; note: potency is the fitted concentration of half-maximal effect; nearly all actives have a fitted effect of over 80% in size
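Compounds are tested at multiple concentrations on MCF7 BRCA1-luciferase reporter cells seeded at 2000 per well; after 48 h, a single luminescence end-point is taken and curves fitted to the normalized data.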
TCR activator = T cell receptor activation | primary human leukocytes, anti-CD3, IL-2 HTRF, 48 h | Potency, µM (series often up to 9.22 µM), for inactives: at the top dose activation of IL-2 secretion, hits mostly activators | 330,000 tested, under 10 active; note: % of control where 0% means no effect
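TCR engagement came from a-CD3 beads alone, with compounds added to primary human leukocytes for 48 hr. Secreted IL-2 bridged europium cryptate- and d2-labelled anti-IL-2 antibodies, giving FRET emission at 665nm after 320nm excitation.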
PINK1 expr mod = changes PINK1 expression; PINK1 immunofluorescence, high-content cytometry, 24 h; Potency, µM (series often up to 76.6 µM), inactives show at the top dose activation (PINK1 increase), usual class: activators; 410,000 compounds, 0.2% hits; AID 624263; active = well fitted activation curve with a large enough effect; inconclusive = small, poorly fitted or top-dose-only effect; cell line not stated here; note: potency is the fitted concentration of half-maximal effect; % of control where 0% means no effect; nearly all actives have a fitted effect of over 65% in size
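PINK1 protein, normally rapidly degraded, was detected by immunofluorescence after 24 hour compound treatment of a stable cell line. Titration data (5 concentrations) came from laser-scanning cytometry, with CCCP-treated wells as controls.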
Akt phos inh = Akt phosphorylation inhibition | Neuro2A IGF-stimulated pAkt S473 HTRF, 20 min; stronger effect = lower value | activity change, % for hits at 50 µM | 360,000 compounds, 0.32% hits; in the data active = activity change below about -80%; inconclusive = mostly about -51% to -80%; note: % is set by controls: 0 for no effect and ±100 for the full control effect
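Neuro2A cells in DMEM with 0.5% FBS, overnight at 37 deg C, given compound at single 50 µM final, then IGF (6 nM final) for 20 min at 37 deg C. Lysed; phospho-Akt Ser473 by HTRF after 24 h, 665/615 ratio.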
The depositor's hits bear a star; i = inactive; ? = inconclusive; . = not tested or not shown; [ ] = dose if it differs, or a comment. A selection: hits, their analogues and other compounds. The true share with any hit is near 1.5%. Unless noted, calls come from the whole dose curve; as a rule, active = well fitted curve in the direction sought with a large enough effect; inconclusive = small, poorly fitted or top-dose-only effect, or another doubt; inactive = no such curve, though single readings can be large; an effect the other way counts as inactive or inconclusive.

SMILES	BRCA1 expr up	TCR activator	PINK1 expr mod	Akt phos inh
Cc1cc(=O)[nH]c(SCC(=O)Nc2ccc(Br)cc2)c1C#N	-23%	-28%	16µM*	i
COc1ccc(C)cc1NC(=O)c1oc2ccc(S(=O)(=O)N3CCC4(CC3)OCCO4)cc2c1C	.	.	3%	.
O=C(Nc1ccc(N2CCCC2)c(Cl)c1)c1ccccc1F	3.2µM*	.	6%	i
COc1cccc(OCc2nc3ncc(Br)cc3[nH]2)c1	-14%	-2%	4%[38.3 µM]	-97%*
CCCSc1nnc(NC(=O)Nc2ccc(C)cc2)s1	32%	-1%	3%	i
CCOC(=O)N1CCN(c2nc(CN3CCCCC3CCO)nc3c(C)cccc23)CC1 (centres undefined)	.	.	2%	.
COCCNC(=O)C1CCN(S(=O)(=O)N2CCC3(CC2)OCCO3)CC1	6%	0%	-1%[38.3 µM]	-82%*
CCc1ccc(NC(=O)N2CCC(c3ccccc3)C2)cc1 (centres undefined)	?	0%	3%	i
CN(C)c1ccc(NC(=O)Nc2ccc3c(c2)nnn3C)cc1	?	1%	1%	i
COc1cccc2c1OCC(C(=O)Nc1nccs1)=C2	4.5µM*	3%	1%	i
Cc1cc(NC(=O)CSc2nc3ccsc3c(=O)n2Cc2ccccn2)n[nH]1	5.6µM*	2%	-7%[38.3 µM]	i
COc1cc(NC(=O)c2ccc3c(c2)OCO3)ccc1NC(=O)C(C)C	55%	8%	1%	-115%*
CCn1ncc(C2=NOC(C(=O)NCc3ccccc3)C2)c1C (centres undefined)	-75%	.	13µM*	i
O=C(NCCN1CCOCC1)c1cnn(-c2nccc(-c3ccccc3F)n2)c1C1CC1	.	.	0%	.
CCOc1ccc2oc(C(=O)NCC3CCCO3)c(C)c2c1 (centres undefined)	8.9µM*	-7%	0%	i
COc1ccccc1N1CCN(c2nc(CNC(=O)c3ccccc3F)nc3ccccc23)CC1	.	.	1%	.
O=C(NCCc1ccccn1)c1cnn(-c2ncc3c(n2)-c2ccccc2CC3)c1C1CC1	.	.	-1%	.
Cc1cc(C)cc(NC(=O)N2CCc3ccccc3C2)c1	?	1%	-1%	i
COc1cccc(CNC(=O)c2c(OC)cc(=O)n3c2CCN(C(=O)c2ccc(Cl)cc2)CC3)c1	.	.	1%	.
Cc1oc(-c2cccc(Cl)c2)nc1CSc1nc2ncccc2[nH]1	.	.	0%	.
CS(=O)(=O)c1ccc2nc(NC(=O)c3cccc([N+](=O)[O-])c3)sc2c1	5.6µM*	.	3%	i
CC[N+]1=C(C)C(C)(C)c2cc(C)ccc21	-30%	-5%	22µM*	i
Cc1ccc(NC(=O)/C(=C/c2ccco2)c2ccccc2)c(C)c1	-30%	2%	2%	-129%*
CC(NC(=O)CN(c1cccc(C(F)(F)F)c1)S(C)(=O)=O)c1ccccc1 (centres undefined)	-13%	0%	0%	i
CN(C)S(=O)(=O)c1cccc(NC(=S)Nc2ccc(Cl)cc2Cl)c1	-50%	-5%	16µM*	i
SMILES	BRCA1 expr up	TCR activator	PINK1 expr mod	Akt phos inh
Cc1ccc(NC(=O)N2CCc3ccccc3C2)cc1C	10µM*	1%	-1%	i
CCCC(=O)Nc1ccc2oc(-c3cncc(Br)c3)nc2c1	3.2µM*	3%	5%	i
CCOC(=O)c1nnc(-c2ccccc2)nc1Sc1ccccc1Cl	-83%	2%	-3%	i
Clc1ccc(C=NN2CCCCCC2)cc1	10µM*	3%	?	i
Oc1ccc(/C=N/N2CCN(c3ccccn3)CC2)cc1	64%	-1%	3%	i
COc1ccc2cc3cc(C(=O)NCCCN4CCc5ccccc5C4)sc3nc2c1	7.1µM*	5%[46.1 µM]	8%	i
COC(=O)c1cccc(NC(=O)CCc2ccccc2)c1	7.9µM*	-2%[46.1 µM]	-1%	i
COCCn1c(=O)cnc2cnc(N3CCNCC3)nc21	.	.	-1%	.
C/C(=N\NC(=O)c1sccc1C)c1cccnc1	2.8µM*	0%	-1%	i
COc1ccc(N2CCN(CC(=O)Nc3ccc(C)cc3Br)CC2)cc1	-6%	.	1%	i
C=CCOc1ccc(/C=N/Nc2ccccn2)cc1OC	5µM*	2%	4%	i
Nc1ccc(CCc2nc3ccccc3o2)cc1	2.8µM*	.	11%[38.3 µM]	i
COc1cc2nc(N3CCCCC3)nc(NC3CCN(Cc4ccccc4)CC3)c2cc1OC	-59%	.	-1%	.
COc1ccccc1C(=O)N1CCOc2ccc(C(C)(O)CCn3cccn3)cc2C1 (centres undefined)	.	.	0%	.
COc1cccc(CNc2ncnc3sc(C(=O)N4CCOCC4)c(C)c23)c1OC	.	.	0%	.
